Laboratory results as given in PubChem BioAssay (Tox21).
Values joined by “and” are separate entries in the source; they are usually repeats but may differ in a detail not shown here. Equal values may be shown once. Inconclusive results are not listed. A call without a number means that no potency is given here. Some structures have more than one record in an assay (separate samples or runs), and their calls can disagree. Active and inactive are the calls of the source. The call rests on the fitted dose curve; in most records, active means well fitted activation curve with a large enough effect in the repeat runs; inconclusive means weak or mixed curves; inactive means flat fitted curve, though single readings scatter.

experiment: A CellTox Green Cytotoxicity Assay to monitor cytotoxicity in HepG2 cells - 16 hour (AID 1224876); conditions: CellTox Green fluorescence; series mostly up to 76.8 µM; cytotoxicity increase: at the top concentration; further: nearly all actives have a fitted effect of over 45% in size
From the text: National Center for Advancing Translational Sciences [NCATS]
NIH Chemical Genomics Center [NCGC]
U.S. Environmental Protection Agency [EPA]
National Institutes of Environmental Health Sciences [NIEHS]
National Toxicology Program [NTP]
Cell-based models are critical for drug discovery. Determining the natural cytotoxic effects resulting from test compounds is an essential research activity. A CellTox Green Cytotoxicity Assay to monitor cytotoxicity in real time of continues cell culture during 40 hours of the compound treatment was used to screen Tox21 10K library compounds in HepG2 cells. CellTox Green Cytotoxicity Assay is a nonlytic, homogeneous, biofluorescent method to measure cytotoxicity in cell culture after experimental manipulation. The assay system uses a proprietary asymmetric cyanine dye that is excluded from viable cells but preferentially stains the dead cell's DNA. […] Viable cells produce no appreciable increases in fluorescence. Therefore, the fluorescence signal produced by the binding interaction with dead cell DNA is proportional to cytotoxicity.
The mixture of HepG2 cell suspension and reagents were dispensed at 600cells/6 ul/well in 1536-well tissue culture treated black solid bottom plates using a Multidrop dispenser. After the assay plates were incubated at a 37 C/5% CO2 incubator for 5 hours, 23 nL of compounds dissolved in DMSO, positive and negative controls was transferred to the assay plate by a pintool work station. The plates were incubated at 37 C for 40 hours. The fluorescence intensity were measured at 0h, 8h, 16h, 24h, 32h and 40h time points using ViewLux plate reader during compound treatment.
Potency means the concentration at half of the fitted maximal effect.

Structure (SMILES) | Potency | cytotoxicity increase
O=C(O)CCCCCCCCCCC(=O)O | inactive | 
Fc1ccc(Br)cc1 | inactive | 
O=C1CCC(N2C(=O)c3ccccc3C2=O)C(=O)N1 (stereo not given) | inactive | 
COCCCOc1ccnc(CS(=O)c2nc3ccccc3[nH]2)c1C (stereo not given) | inactive | 
CC(C)(N)CO | inactive | 
O=C(O)CC(C(=O)O)C(CC(=O)O)C(=O)O (stereo not given) | inactive | 
CCCCCCCCCCCCCCO | inactive | 
N[C@@H](Cc1cc(I)c(Oc2cc(I)c(O)c(I)c2)c(I)c1)C(=O)O | inactive | 
CC(=O)Nc1ccccc1 | inactive | 
c1ccc2c(c1)ccc1ccccc12 | inactive | 
COc1ccc2cc([C@H](C)C(=O)O)ccc2c1 | inactive | 
CN(C)CCOCCN(C)C | inactive and 43.6 µM (active) | 
Cc1cccnc1 | inactive | 
CC(C)c1ccc(S(=O)(=O)O)cc1 | inactive | 
CN(C)CCCN | inactive | 
CCCCC(CC)COC(=O)CS (stereo not given) |  | 0.309% (inactive)
c1ccc(OCCOc2ccccc2)cc1 | inactive | 
C=C(C)C(=O)Nc1ccc(Cl)c(Cl)c1 | inactive | 
CC(=O)OCC(=O)[C@@]12N=C(C)O[C@@H]1C[C@H]1[C@@H]3CCC4=CC(=O)C=C[C@]4(C)[C@H]3[C@@H](O)C[C@@]12C | inactive | 
CCCCCCCCCCCCS | inactive | 

Structure (SMILES) | Potency | cytotoxicity increase
CN(C)CCC(c1ccccc1)c1ccccn1 (stereo not given) | inactive | 
CC(C)(C)[C@@H](O)[C@@H](Cc1ccc(Cl)cc1)n1cncn1 | inactive | 
O=C(OCCOCCOC(=O)c1ccccc1)c1ccccc1 | inactive | 
O=C(CC(C(=O)OC1CCCCC1)S(=O)(=O)O)OC1CCCCC1 (stereo not given) | inactive | 
C[C@H]1C[C@H]2[C@@H]3CCC4=CC(=O)C=C[C@]4(C)[C@@]3(F)[C@@H](O)C[C@]2(C)[C@@]1(O)C(=O)CO | inactive | 
CC(=O)CC(=O)Nc1ccccc1C | inactive | 
c1c[nH]cn1 | inactive | 
CC(c1cc2ccccc2s1)N(O)C(N)=O (stereo not given) | inactive | 
CCCCCC(N)=O | inactive | 
C=CCOC(=O)c1ccccc1C(=O)OCC=C | inactive | 
CC1=CC(=O)NS(=O)(=O)O1 | inactive | 
CCc1cccc(C)c1N | inactive | 
CC(=O)CC(=O)Nc1ccccc1 | inactive | 
CCCCCCCCCCCCCCCO | inactive | 
OC[C@H]1O[C@@](CO)(O[C@H]2O[C@H](CO)[C@@H](O)[C@H](O)[C@H]2O)[C@@H](O)[C@@H]1O | inactive | 
c1ccc2scnc2c1 | inactive | 
COS(C)(=O)=O | inactive | 
Cc1cc(C)c(C)cc1C | inactive | 
CCCCCCCCCCCCc1ccccc1 | inactive | 
O=C(O)c1cc(=O)c2c(OCC(O)COc3cccc4oc(C(=O)O)cc(=O)c34)cccc2o1 | inactive | 
